Experimental findings from PubChem BioAssay (NCATS) are described below.

Molecules are shown by their SMILES. Inconclusive results are not listed. Active and inactive are the calls of the source. Unless noted, calls come from the whole dose curve; as a rule, active = well fitted curve in the direction sought with a large enough effect; inconclusive = small, poorly fitted or top-dose-only effect, or another doubt; inactive = no such curve, though single readings can be large; an effect the other way counts as inactive or inconclusive.

Assay [1] addresses Cytochrome P450 3A4 (Homo sapiens) (UniProt P08684). The assay is described as follows: qHTS Assay for Activators of Cytochrome P450 3A4 (AID 885). Note: nearly all actives have a fitted effect of over 65% in size. The essentials: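 Using 20nM recombinant human CYP3A4 in potassium phosphate (200mM), substrate Luciferin-PPXE at 25uM, luminescent luciferin detection followed a 60-min RT NADPH reaction; data scaled to 57 uM ketoconazole.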
On the technique in general: Quantitative high-throughput screening tests each substance at several concentrations.

Assay [2] can be described thus: Confirmation and Secondary Assay for Modulators of Hemoglobin Beta Chain Splicing at IVS2 654 locus (AID 910).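 Note: HeLa cells stably carrying EGFP split by mutant beta-globin IVS2-654 intron; per-well total GFP intensity by laser scanning cytometry after 2-day treatment.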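 Note: potency is the fitted concentration of half-maximal effect; potency of activators that raise GFP signal by restoring correct splicing.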 The essentials:
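Readout: per-well total peak green fluorescence (488 nm ex, 500–520 nm em) from objects 5–250 µm, reflecting correct splicing of an EGFP-654 reporter. Compounds were applied for 2 days at 37 °C to overnight-plated HeLa EGFP-654 cells; controls were DMSO and 500 nM IVS2-654 PNA.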

A short description of assay [3]: Confirmation and Secondary Assay for Modulators of Hemoglobin Beta Chain Splicing at IVS2 705 locus (AID 930).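 Note: HeLa cells stably expressing the EGFP-705 splicing reporter; % of control where 0% means no effect.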 The essentials: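 Assay measures total GFP intensity per well in HeLa EGFP-705 cells after 2 days with compound; mis-splicing normally truncates EGFP, so fluorescence indicates corrected splicing.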
A short description of assay [4]: qHTS Assay for Lipid Storage Modulators (AID 1519; calls by dose curve; note: potency is the fitted concentration of half-maximal effect). As to conditions: Drosophila S3 cells, BODIPY lipid droplet/cell ratio, laser cytometry, cells loaded with oleic acid; for activity change, negative = inhibition: at 57.5 µM (top of the series). The essentials: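 Cells seeded at 5,000 per well were treated with compounds over a concentration series and loaded with oleic acid (400 uM, as added). Lipid droplet fluorescence (488 nm excitation, 500-530 nm channel) was read by laser-scanning cytometry and normalized to 20 uM Triacsin C.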

Assay [5] deals with Cytochrome P450 3A4 (Homo sapiens) (UniProt P08684). The assay is described as follows: qHTS Assay for Inhibitors and Substrates of Cytochrome P450 3A4 (AID 884). Note: potency is the fitted concentration of half-maximal effect; nearly all actives have a fitted effect of over 50% in size. The essentials: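 Luminescent readout of luciferin produced by CYP3A4 (20 nM) dealkylation of Luciferin-PPXE, 25 uM (its KM). NADPH-driven reaction ran 60 min at RT after 10 min compound preincubation; data scaled to 57 uM ketoconazole as 100% inhibition.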

In assay [6] the target is Lysosomal acid glucosylceramidase (Homo sapiens) (UniProt P04062). The assay can be described thus: Glucocerebrosidase-p2 (AID 348; in the data active = potency below about 10 µM; note: potency is the fitted concentration of half-maximal effect). The following applies: purified GBA, blue fluorogenic substrate, 40 min. The procedure, abridged: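 Normal human glucocerebrosidase (0.2 nM) with blue fluorogenic substrate (80 uM final) in citrate/phosphate pH 5.9 with 10mM sodium taurocholate, 0.01% tween-20; 40 min RT, NaOH/glycine stop; fluorescence Ex 365/Em 440; AC50 from a titration from 0.6 nM upwards.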

A short description of assay [7]: AP1 Signaling Pathway (AID 357; active = well fitted curve in either direction with a large enough effect, not every such curve was filed as active;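 note: ME-180 reporter cells stimulated with EGF at its EC50 level; % is set by controls: 0 for no effect and ±100 for the full control effect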). The following applies: ME-180 AP-1-bla reporter, EGF-induced, beta-lactamase ratio, 5 h; at 7.69 µM (top of the series) unless noted. The essentials: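 Titration-series screen for positive or negative modulators of EC50 EGF-induced signaling in ME-180 cells carrying an AP-1-driven beta-lactamase reporter. After 5 hours at 37 degrees Celsius, CCF4 460nm/530nm emission ratio gave %Activity; AC50 values derived.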

Assay [8] addresses Cytochrome P450 1A2 (Homo sapiens) (UniProt P05177). The assay can be described thus: p450-cyp1a2 (AID 410; calls by dose curve; note: potency is the fitted concentration of half-maximal effect). The essentials: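 O-Demethylation of luciferin 6' methyl ether by human CYP1A2 is monitored as luciferase luminescence. Substrate sits at Km (100uM); enzyme is 20nM. Values are scaled to 57 uM furafylline as maximal inhibition.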
Assay [9] is described as follows: NFAT Signaling Pathway (AID 444; active = well fitted curve in either direction with a large enough effect, not every such curve was filed as active;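 note: carbachol stimulus at about its EC50 of 1 µM final; % is set by controls: 0 for no effect and ±100 for the full control effect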). The following applies: Jurkat NFAT-bla M1, carbachol, beta-lactamase ratio, 5 h; at 7.69 µM (top of the series) unless noted. The essentials: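 Read-out: CCF4 FRET ratio (460 nm/530 nm) after 1 h RT dye loading, used for %activity and AC50 from titration series. Cells: Jurkat NFAT-β-lactamase/M1 line, treated with compound plus 1 uM carbachol for 5 h, 37 °C.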

The nature of assay [10]: Stat Signaling Pathway (AID 446; active = well fitted curve in either direction with a large enough effect, not every such curve was filed as active;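 note: ME-180 cervical cancer cells given 40 pM IL-6 alongside compound; SIE-controlled beta-lactamase reporter measured as 460/530 nm FRET emission ratio; % is set by controls: 0 for no effect and ±100 for the full control effect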). The following applies: ME-180 SIE beta-lactamase reporter, IL-6 stimulated, 5 h; at 7.69 µM (top of the series) unless noted. The procedure, abridged: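 Overnight-plated ME-180 cells bearing a STAT Inducible Element beta-lactamase reporter; 5 h co-exposure to compound and 40 pM IL-6; values normalized to 300 pM IL-6 and 125 nM JAK inhibitor controls.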

Assay [11] has as its target Glucocorticoid receptor (Homo sapiens) (UniProt P04150). The assay is described as follows: GR-GFP Redistribution (AID 450;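 active = compounds whose dose series gives a full or clear partial fitted curve of increased nuclear translocation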; note: potency is the fitted concentration of half-maximal effect). As to conditions: U2OS GR-GFP nuclear translocation, laser cytometry, 2 h.
Assay [12] shares this target. The assay is described as follows: GR-EFC Redistribution (AID 451; calls by dose curve; note: potency is the fitted concentration of half-maximal effect). The following applies: CHO-K1 GR-EFC translocation, beta-gal luminescence, 2 h. The procedure, abridged:
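Translocation of GR-ED fusion to nuclear EA restores b-gal, read by luminescence after 1 h room-temperature detection. Engineered CHO-K1 biosensor cells, 1,000/well, exposed 2 h at 37 C to titrations up to 46 uM final.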

Assay [13] addresses Mitogen-activated protein kinase 10 (Mus musculus) (UniProt Q61831). The assay can be described thus: JNK3 AlphaScreen Assay (AID 530; active = well fitted curve in either direction with a large enough effect, not every such curve was filed as active;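 note: kinase came from lysate of stimulated human HepG2 cells; signal reports phosphorylation of biotinylated GST-cJun 1-79 at Ser73 with 10 µM ATP; % is set by controls: 0 for no effect and ±100 for the full control effect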). The essentials: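 qHTS titrations with 15 min compound pre-incubation before adding ATP (10 uM final). Read-out: AlphaScreen of Ser73-phosphorylated biotin-GST-cJun using HepG2 lysate JNK3 activated by IL-1β and TNFα.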
On the technique in general: In Alpha technology, singlet oxygen from a donor bead excites a nearby acceptor bead.

The target in assay [14] is 3',5'-cyclic-AMP phosphodiesterase 4B (Homo sapiens) (UniProt Q07343). The assay can be described thus: qHTS Assay for Inhibitors of PDE-IV (AID 607; active = well fitted activation curve with a large enough effect in the main read-out, with a control signal flat, not every such curve was filed as active; note: % of control where 0% means no effect). The procedure, abridged: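 Live HEK293 cells with a modified cyclic nucleotide-gated (CNG) channel report intracellular cAMP via membrane-potential dye fluorescence (ex 535/em 590 nm). Endogenous PDE-IV was targeted. Compounds were tested at up to 22.9 uM final; RO 20-1724 100 uM served as control.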

Assay [15] can be described thus: qHTS Assay for Identification of Small Molecule Agonists for Hypoxia Response Element Signaling Pathway (AID 914; active = well fitted activation curve with a large enough effect in the signal ratio, with a control signal flat, not every such curve was filed as active; the % refers to the signal ratio; note: % of control where 0% means no effect). As to conditions: ME-180 (cervical carcinoma) HRE-bla reporter, beta-lactamase ratio, CoCl2, 17 h; activation: stronger effect = higher value. The essentials: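 Compounds in a titration series were added to ME-180 reporter cells alongside an EC50 level of CoCl2. After 17 hours, beta-lactamase activity was read as the 460nm/530nm emission ratio of CCF4, giving AC50 values.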

Assay [16] deals with Dual specificity protein kinase CLK4 (Homo sapiens) (UniProt Q9HAZ1). The assay is described as follows: qHTS Assay for Inhibitors of CDC-like Kinase 4 (Kinase-Glo Assay) (AID 1770). Note: nearly all actives have a fitted effect of over 65% in size. Note: potency is the fitted concentration of half-maximal effect. The essentials: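 Inhibition was judged from remaining ATP, measured by Ultra-Glo luciferase bioluminescence after Clk4 (25 nM) had acted on RS peptide at 1 uM ATP for 4.5 hours, room temperature.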

Assay [17] has the same target. The assay is described as follows: qHTS Assay for Inhibitors of CDC-like Kinase 4 (ADP-Glo Assay) (AID 1771). Note: nearly all actives have a fitted effect of over 70% in size. Note: potency is the fitted concentration of half-maximal effect. The essentials: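 Compounds are pin-transferred onto substrate mix (100 uM RS peptide, 1 uM ATP), then 25 nM Clk4 is added. After 1 hr at room temperature, ADP-Glo reagent runs 45 min, detection reagent 30 min, then luminescence is read.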
Assay [18] shares this target. The assay is described as follows: qHTS Assay for Inhibitors of CDC-like Kinase 4 (ADP-FP Assay) (AID 1795). Note: nearly all actives have a fitted effect of over 60% in size. Note: potency is the fitted concentration of half-maximal effect. The procedure, abridged: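 Inhibition of ADP formation by 6.25 nM Clk4 is measured using 1 uM ATP and 100 uM RS repeat peptide over one hour. Produced ADP displaces a fluorescent tracer from antibody, lowering polarization.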
In assay [19] the target is Ubiquitin carboxyl-terminal hydrolase 1 (Homo sapiens) (UniProt O94782). The assay is described as follows: Inhibitors of USP1/UAF1: Pilot qHTS (AID 504865).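 Note: rhodamine fluorescence freed from ubiquitin-rhodamine substrate followed over time; top concentration of the series differs between compounds; % is set by controls: 0 for no effect and ±100 for the full control effect; nearly all actives have a fitted effect of over 35% in size.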 The essentials:
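Kinetic fluorescence assay: 1nM USP1/UAF1, 15 min compound preincubation, then 150nM Ub-Rho; 480/540 nm.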

[20] abbreviates: measured here: cell count channel max response.
[21] abbreviates: measured here: lipid channel max response.

Dual specificity protein kinase CLK4 (Homo sapiens), sequence (Q9HAZ1 whole entry, looked up): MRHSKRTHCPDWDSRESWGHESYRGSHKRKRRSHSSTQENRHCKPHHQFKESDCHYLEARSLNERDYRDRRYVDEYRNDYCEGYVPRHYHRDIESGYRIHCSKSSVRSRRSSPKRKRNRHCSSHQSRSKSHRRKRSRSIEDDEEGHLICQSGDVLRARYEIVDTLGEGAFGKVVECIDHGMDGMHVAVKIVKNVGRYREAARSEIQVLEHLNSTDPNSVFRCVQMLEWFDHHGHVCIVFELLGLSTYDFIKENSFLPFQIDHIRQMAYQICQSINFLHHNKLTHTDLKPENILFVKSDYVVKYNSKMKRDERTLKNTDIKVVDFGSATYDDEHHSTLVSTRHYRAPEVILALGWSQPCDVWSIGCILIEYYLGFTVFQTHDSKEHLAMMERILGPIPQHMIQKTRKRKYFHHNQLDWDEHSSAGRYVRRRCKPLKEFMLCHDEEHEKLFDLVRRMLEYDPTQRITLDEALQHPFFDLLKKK
Cytochrome P450 1A2 (Homo sapiens), sequence (P05177 whole entry, looked up): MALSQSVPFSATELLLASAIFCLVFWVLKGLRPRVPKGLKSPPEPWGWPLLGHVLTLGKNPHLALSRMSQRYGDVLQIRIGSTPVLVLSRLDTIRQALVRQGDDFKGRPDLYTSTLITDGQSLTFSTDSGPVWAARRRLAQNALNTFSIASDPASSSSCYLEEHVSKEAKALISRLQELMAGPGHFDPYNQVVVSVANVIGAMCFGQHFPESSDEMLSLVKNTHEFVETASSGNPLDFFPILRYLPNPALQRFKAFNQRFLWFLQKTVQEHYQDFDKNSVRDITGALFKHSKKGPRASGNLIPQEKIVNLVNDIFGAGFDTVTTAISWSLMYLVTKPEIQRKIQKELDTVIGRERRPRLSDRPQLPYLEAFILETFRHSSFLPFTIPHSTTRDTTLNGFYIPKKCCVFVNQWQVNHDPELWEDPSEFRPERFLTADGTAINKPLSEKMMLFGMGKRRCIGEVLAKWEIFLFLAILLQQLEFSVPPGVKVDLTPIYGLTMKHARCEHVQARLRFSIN
Glucocorticoid receptor (Homo sapiens), sequence (P04150 whole entry, looked up): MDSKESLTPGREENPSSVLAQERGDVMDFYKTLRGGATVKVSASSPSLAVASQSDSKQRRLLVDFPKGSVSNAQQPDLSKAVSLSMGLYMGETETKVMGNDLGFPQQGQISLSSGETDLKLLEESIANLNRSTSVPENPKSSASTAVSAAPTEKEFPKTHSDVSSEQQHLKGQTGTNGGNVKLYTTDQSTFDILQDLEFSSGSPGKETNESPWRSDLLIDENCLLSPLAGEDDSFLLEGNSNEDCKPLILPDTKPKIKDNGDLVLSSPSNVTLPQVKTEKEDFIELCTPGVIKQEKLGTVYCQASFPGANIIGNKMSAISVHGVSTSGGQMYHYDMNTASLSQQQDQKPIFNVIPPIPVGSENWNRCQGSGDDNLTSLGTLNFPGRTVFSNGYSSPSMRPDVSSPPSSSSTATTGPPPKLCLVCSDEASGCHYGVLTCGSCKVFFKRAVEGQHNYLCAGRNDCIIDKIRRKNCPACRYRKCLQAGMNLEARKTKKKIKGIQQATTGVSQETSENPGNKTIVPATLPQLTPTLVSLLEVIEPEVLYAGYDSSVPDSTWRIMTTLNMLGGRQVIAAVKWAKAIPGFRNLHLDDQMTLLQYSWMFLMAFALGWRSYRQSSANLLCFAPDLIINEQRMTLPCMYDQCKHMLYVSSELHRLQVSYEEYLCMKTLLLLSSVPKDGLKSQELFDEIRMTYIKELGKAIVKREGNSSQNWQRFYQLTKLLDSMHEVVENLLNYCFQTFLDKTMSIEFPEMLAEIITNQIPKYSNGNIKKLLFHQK
Cytochrome P450 3A4 (Homo sapiens), sequence (P08684 whole entry, looked up): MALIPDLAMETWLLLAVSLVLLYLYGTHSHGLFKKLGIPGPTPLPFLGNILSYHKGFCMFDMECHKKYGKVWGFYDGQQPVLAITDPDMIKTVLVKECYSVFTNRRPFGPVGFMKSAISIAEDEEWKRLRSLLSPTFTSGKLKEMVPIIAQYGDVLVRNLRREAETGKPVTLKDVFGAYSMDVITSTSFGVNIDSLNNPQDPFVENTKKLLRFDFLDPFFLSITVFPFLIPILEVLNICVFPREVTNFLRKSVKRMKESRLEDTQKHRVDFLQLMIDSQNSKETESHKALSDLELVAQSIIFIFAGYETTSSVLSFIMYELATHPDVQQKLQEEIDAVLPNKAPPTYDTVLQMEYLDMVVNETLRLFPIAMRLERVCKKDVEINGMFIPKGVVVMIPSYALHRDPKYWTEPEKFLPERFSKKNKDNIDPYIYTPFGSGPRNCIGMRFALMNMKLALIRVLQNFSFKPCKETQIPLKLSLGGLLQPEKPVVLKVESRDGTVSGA
3',5'-cyclic-AMP phosphodiesterase 4B (Homo sapiens), sequence (Q07343 whole entry, looked up): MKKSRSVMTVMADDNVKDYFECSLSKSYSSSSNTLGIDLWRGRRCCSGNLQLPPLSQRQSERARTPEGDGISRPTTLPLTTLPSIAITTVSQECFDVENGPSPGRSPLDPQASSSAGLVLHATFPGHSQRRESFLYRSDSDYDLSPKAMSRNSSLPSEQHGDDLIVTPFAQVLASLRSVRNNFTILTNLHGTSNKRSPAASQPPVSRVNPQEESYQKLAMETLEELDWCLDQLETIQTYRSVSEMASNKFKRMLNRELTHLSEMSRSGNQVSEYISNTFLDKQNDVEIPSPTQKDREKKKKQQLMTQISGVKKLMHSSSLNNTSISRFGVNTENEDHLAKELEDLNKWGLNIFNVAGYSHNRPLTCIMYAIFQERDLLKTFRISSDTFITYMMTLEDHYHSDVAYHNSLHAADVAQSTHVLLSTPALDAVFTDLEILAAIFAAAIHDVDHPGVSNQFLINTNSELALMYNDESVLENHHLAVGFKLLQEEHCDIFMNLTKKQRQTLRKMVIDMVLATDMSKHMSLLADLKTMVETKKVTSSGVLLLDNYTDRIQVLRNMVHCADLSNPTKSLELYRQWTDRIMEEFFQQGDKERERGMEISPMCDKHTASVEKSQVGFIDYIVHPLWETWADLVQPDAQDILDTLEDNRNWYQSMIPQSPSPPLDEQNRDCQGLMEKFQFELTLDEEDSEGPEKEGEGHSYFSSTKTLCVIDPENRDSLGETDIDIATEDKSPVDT
Lysosomal acid glucosylceramidase (Homo sapiens), sequence (P04062 whole entry, looked up): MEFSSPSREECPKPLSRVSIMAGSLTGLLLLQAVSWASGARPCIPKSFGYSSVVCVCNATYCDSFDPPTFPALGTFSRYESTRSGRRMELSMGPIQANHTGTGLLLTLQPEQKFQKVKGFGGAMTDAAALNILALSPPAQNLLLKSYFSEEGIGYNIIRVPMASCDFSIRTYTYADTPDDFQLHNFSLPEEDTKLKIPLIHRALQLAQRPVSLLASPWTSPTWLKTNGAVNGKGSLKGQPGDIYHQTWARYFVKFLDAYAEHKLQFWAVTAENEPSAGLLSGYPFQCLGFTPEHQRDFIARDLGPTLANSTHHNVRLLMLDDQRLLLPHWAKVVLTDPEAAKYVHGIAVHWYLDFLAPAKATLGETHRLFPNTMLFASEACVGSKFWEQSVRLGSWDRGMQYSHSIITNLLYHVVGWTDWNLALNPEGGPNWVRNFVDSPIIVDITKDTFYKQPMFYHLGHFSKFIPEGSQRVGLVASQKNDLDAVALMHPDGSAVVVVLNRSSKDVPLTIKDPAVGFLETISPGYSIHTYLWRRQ
Ubiquitin carboxyl-terminal hydrolase 1 (Homo sapiens), sequence (O94782 whole entry, looked up): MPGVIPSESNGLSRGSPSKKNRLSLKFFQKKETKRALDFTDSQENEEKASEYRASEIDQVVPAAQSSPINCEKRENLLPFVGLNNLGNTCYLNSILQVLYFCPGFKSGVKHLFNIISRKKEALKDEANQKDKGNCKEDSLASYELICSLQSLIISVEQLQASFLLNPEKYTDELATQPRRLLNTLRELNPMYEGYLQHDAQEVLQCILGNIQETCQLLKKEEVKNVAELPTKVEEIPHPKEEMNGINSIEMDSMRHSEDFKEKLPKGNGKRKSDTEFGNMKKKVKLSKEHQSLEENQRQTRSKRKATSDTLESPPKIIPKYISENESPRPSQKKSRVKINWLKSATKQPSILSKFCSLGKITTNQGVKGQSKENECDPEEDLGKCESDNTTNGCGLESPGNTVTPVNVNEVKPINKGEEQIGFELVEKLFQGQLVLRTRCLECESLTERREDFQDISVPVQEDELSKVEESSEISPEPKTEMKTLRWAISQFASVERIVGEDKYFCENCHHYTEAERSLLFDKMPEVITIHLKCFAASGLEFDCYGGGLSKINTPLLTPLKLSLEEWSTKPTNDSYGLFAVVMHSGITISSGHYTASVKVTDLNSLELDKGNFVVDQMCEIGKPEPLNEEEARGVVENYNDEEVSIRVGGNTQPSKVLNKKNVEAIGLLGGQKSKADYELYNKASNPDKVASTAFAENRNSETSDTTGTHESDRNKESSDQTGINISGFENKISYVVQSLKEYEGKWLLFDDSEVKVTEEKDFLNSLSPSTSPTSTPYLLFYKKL

For the molecule `COc1cc(C)c(C(=O)Oc2cc(C)c(C(=O)O)c(O)c2C)c(OC)c1C`, the Potency entry in assay [1] and in [2] was “inactive” in each case. In [3], the molecule was classed as inactive. For the same molecule, in [4], the activity change, negative = inhibition was 7.39% (inactive). The max response was 9.06% in [4] (setting [20]) and 19.2% in [4] (setting [21]).
With `CC(=O)OC1c2c(ccc3ccc(=O)oc23)OC(C)(C)C1OC(=O)CC(C)C` (stereo not drawn), the Potency in [5] is 20 µM (active); in [4] it was 25.1 µM (active). In addition, the Potency result in [1] and in [2] was “inactive” in each case. The molecule was classed as inactive in assay [3]. Moreover, the max response is -23.2% in assay [4] (setting [20]) and -91.6% in assay [4] (setting [21]).
On to `CN1CCN(c2ncc3ncc(=O)n(Cc4ccc(F)cc4)c3n2)CC1`, for which the Potency in assay [6] was > 11.4 µM (inactive); in assay [8] it was 25.1 µM (active); in [11], > 9.22 µM (inactive); in assay [12], > 46 µM (inactive). The activity change, negative = inhibition in assay [7] is -13.9% (inactive); in assay [9] it was -8.56% (inactive); in [4] it was 2.71% (inactive). For the same molecule, the activity, negative = inhibition in [10] was -18.8% (inactive). Further, the Potency entry in assay [13], in [14], in [1], in assay [16], in assay [17] and in assay [18] was “inactive” throughout. In assay [19], the Potency entry was “inactive”. In addition, the activation in assay [15] was -5.68% (inactive). For the same molecule, the max response in [4] (setting [20]) turned out to be 5.89%; in assay [4] (setting [21]), 7.12%.
As for `COC(=O)c1c(C)c2c(c(C)c1O)OC(=O)c1c(C)c(Cl)c(O)c(Cl)c1O2`, the Potency entry in [1] and in [2] was “inactive” in each case. The activity change, negative = inhibition in assay [4] is 9.5% (inactive). Besides, the max response in assay [4] (setting [20]) was -4.72%; in [4] (setting [21]) it was 1.33%.
With `COC(=O)[C@@H]1C2CC3c4[nH]c5cc(OC)ccc5c4CCN3CC2C[C@H](OC(=O)c2cc(OC)c(OC)c(OC)c2)C1OC` (stereo partly drawn), the Potency result in [1] is “inactive”. The Potency in assay [2] was 15.8 µM (active). Besides, in [4], the activity change, negative = inhibition is -8.88% (inactive). For the same molecule, the max response is 3.77% in assay [4] (setting [20]) and -5.55% in assay [4] (setting [21]).
With `COc1ccc2c(c1OC)C(=O)OC2C1c2c(cc3c(c2OC)OCO3)CCN1C` (stereo not drawn), the activity change, negative = inhibition was 11.6% [at 17.2 µM] (inactive) in assay [7], -3.27% [at 17.2 µM] (inactive) in assay [9] and 0.209% (inactive) in [4]. For the same molecule, the activity, negative = inhibition in [10] was 9.27% [at 17.2 µM] (inactive). Also, the Potency in assay [11] was > 20.6 µM (inactive). In addition, the max response in assay [4] (setting [20]) was -33.3%; in [4] (setting [21]), -33.7%.
Consider `COc1cccc(-c2ccc3ncnc(NCCNC(C)=O)c3c2)c1`, for which the Potency in assay [6] was > 11.4 µM (inactive); in assay [8], 3.16 µM (active); in assay [11] it was > 46 µM (inactive); in [12] it was > 46 µM (inactive); in assay [16], 0.355 µM (active); in [17], 0.447 µM (active). In addition, in [18], the Potency is 0.282 µM (active). The activity change, negative = inhibition was -19.2% (inactive) in assay [7], 21% (inactive) in assay [9] and -2.84% (inactive) in assay [4]. Besides, the activity, negative = inhibition in [10] is 11% (inactive). Further, the Potency entry in [13], in assay [14], in [1] and in assay [19] was “inactive” in each case. Besides, the activation in assay [15] was 5.52% (inactive). The max response in assay [4] (setting [20]) was -13.2%; in assay [4] (setting [21]) it was -16.4%.
Take `Nc1ncnc2c1nc(Br)n2C1O[C@H]2COP(=O)(O)O[C@@H]2C1O` (stereo partly drawn): the activity change, negative = inhibition in assay [4] was 0.429% (inactive). In addition, the max response in assay [4] (setting [20]) was found to be 27.3%; in assay [4] (setting [21]), 29.9%.
On to `NC(=NCc1ccc(Cl)c(Cl)c1)NC(=O)c1nc(Cl)c(N)nc1N`, for which the values for the activity change, negative = inhibition in assay [7] and in assay [4] were -11.5% [at 38 µM] (inactive) and 0.442% (inactive), respectively. Also, the values for the Potency in assay [8], in [11] and in assay [12] were 10 µM (active), > 46 µM (inactive) and > 46 µM (inactive), respectively. Further, the activity, negative = inhibition in [10] was 5.12% [at 38 µM] (inactive). Besides, the Potency entry in [1] is “inactive”. Moreover, the max response was -3.02% in assay [4] (setting [20]) and -2.51% in assay [4] (setting [21]).
On to `Cc1cccc2c3c(ccc12)C1=C(C(=O)C3=O)C(C)CO1` (stereo not drawn), for which the Potency result in assay [2] is “inactive”. Moreover, the outcome in assay [3] was inactive. In addition, in [4], the activity change, negative = inhibition is 8.95% (inactive). In addition, the max response in [4] (setting [20]) was determined as 9.52%; in assay [4] (setting [21]) it was 20.4%.
